PubChem BioAssay AID933 (National Center for Advancing Translational Sciences (NCATS), 2007)
Results filed as inconclusive are left out. Values without a mark were called inactive. Calls of active or inactive are those of the source. Calls come from the whole dose curve; as a rule, active = well fitted activation curve with a large enough effect in the signal ratio, with a control signal flat; inconclusive = small, poorly fitted or top-dose-only effect, or a change in a side signal; inactive = flat fitted curve, though single readings scatter; the % refers to the signal ratio.

molecular target: Thyrotropin receptor (Homo sapiens) (UniProt P16473); experiment: Secondary Concentration-Response Assay for Agonists of the Thyroid Stimulating Hormone Receptor: HTRF Activity Detection; details: HEK293-TSHR cells, cAMP HTRF ratio, 30 min; series mostly up to 91.7 µM;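 note: HEK 293 cells stably expressing human TSHR with RO 20-1724 phosphodiesterase inhibitor; % of control where 0% means no effect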
Sequence (P16473 whole entry, looked up): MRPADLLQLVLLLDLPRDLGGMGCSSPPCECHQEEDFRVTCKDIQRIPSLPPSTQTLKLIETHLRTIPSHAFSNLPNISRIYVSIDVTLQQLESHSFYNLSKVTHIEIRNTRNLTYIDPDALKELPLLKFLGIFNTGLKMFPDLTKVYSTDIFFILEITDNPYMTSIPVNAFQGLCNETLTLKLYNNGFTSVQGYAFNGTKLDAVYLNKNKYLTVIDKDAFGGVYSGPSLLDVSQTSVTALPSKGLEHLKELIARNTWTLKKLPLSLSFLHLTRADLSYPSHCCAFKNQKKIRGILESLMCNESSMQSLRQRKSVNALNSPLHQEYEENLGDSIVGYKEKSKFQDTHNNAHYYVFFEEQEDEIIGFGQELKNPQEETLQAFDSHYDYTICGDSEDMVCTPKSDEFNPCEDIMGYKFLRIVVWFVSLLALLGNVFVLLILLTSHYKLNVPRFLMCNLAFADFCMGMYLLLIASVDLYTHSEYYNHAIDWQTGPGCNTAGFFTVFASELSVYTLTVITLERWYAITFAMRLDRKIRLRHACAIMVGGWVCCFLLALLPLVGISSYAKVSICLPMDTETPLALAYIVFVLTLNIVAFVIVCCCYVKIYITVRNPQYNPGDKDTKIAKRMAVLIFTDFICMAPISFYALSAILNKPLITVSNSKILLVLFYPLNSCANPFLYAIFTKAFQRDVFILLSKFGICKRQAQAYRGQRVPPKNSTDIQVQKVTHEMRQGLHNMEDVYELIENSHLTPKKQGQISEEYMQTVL
From the text: NIH Chemical Genomics Center [NCGC]
NIH Molecular Libraries Screening Centers Network [MLSCN]
PI Name: Dr. Marvin Gershengorn, NIH
Confirmation of Thyroid Stimulating Hormone Receptor Agonists
TSH is an alpha/beta heterodimeric glycoprotein hormone secreted from the anterior pituitary gland which belongs to the glycoprotein hormone family. The actions of TSH are mediated by a seven-transmembrane receptor, which upon TSH binding couples preferentially to the G-alpha (s) protein (Gs), resulting in activation of adenylate cyclase and increase in cyclic adenosine 3', 5' monophosphate (cAMP). The TSH receptor (THSR) is mainly expressed in thyroid follicular cells and regulates their growth and function. Recombinant TSH is used to activate TSHR in patients with thyroid cancer receiving thyroid hormone suppression therapy and to screen for residual tumor after surgery, but it is expensive and must be administered intramuscularly. An orally active small molecule TSHR agonist would serve as an invaluable research tool for studying TSHR pharmacology and physiology, and would have multiple advantages in therapeutic settings. However, no selective small molecule agonist of the TSH receptor exists, and no small molecule screen for TSHR agonists has ever been reported.
A confirmatory assay of putative TSHR agonists was conducted on a different TSHR transfected HEK 293 cell line, using an orthogonal detection technology to measure cAMP stimulation: antibody-based Homogeneous Time Resolved Fluorescence (HTRF).
NCGC Assay Protocol Summary:
Homogeneous Time Resolved Fluorescence (HTRF) cAMP Assay. HEK 293 cells stably transfected with a vector containing the TSHR and maintained under hygromycin selection were obtained from the laboratory of Dr. Marvin Gershengorn. […] Plates were measured using the Envision plate reader (PerkinElmer, Boston, MA) with excitation at 330 nm and emissions of 615 nm and 660 nm.
Keywords: Thyroid-stimulating hormone TSH, TSHR, TSHR agonist, quantitative high throughput screening, qHTS, HTS, probe identification, CNG, cAMP, cyclic nucleotide gated ion channel PubChem

SMILES | outcome | activation
CCOC(=O)C1=C(N)Oc2c(c(=O)oc3ccccc23)C12C(=O)N(C)c1ccccc12 (stereo not drawn) | inactive | –
O=c1[nH]c(=O)n(Cc2ccco2)c(O)c1C=NC1CC1 | – | -0.432% [at 0.00035 µM]
C=CCN1C(=O)C2(C(C(=O)OC)=C(N)Oc3c2c(=O)oc2ccccc32)c2ccccc21 (stereo not drawn) | inactive | –
